Mito fusion yeast: blocks mitochondrial division or promotes mitochondrial fusion; S. cerevisiae fusion-defective mutant growth rescue, CellTiterGlo 48 h; Potency, µM (series often up to 46.1 µM), for the others: top-dose growth rescue (activation), usual class: activators; 320,000 compounds, 0.23% hits; note: % of control where 0% means no effect; nearly all actives have a fitted effect of over 45% in size
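Yeast fusion mutant, YPEG (non-fermentable carbon), compound, 48 h at 37C non-permissive; CellTiterGlo added, 10 min RT, luminescence read. Rescued growth = division inhibition.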
IDH1 R132H inh: human IDH1 R132H inhibition; IDH1-R132H enzyme, NADPH consumption, diaphorase/resazurin fluorescence; Potency, µM (doses to about 76.6 µM), for inactives: at the top dose activity change, negative = inhibition, hits mostly inhibitors; 390,000 compounds, 0.093% hits; AID 602179; note: % is set by controls: 0 for no effect and ±100 for the full control effect; nearly all actives have a fitted effect of over 65% in size
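IDH1-R132H (0.5 ug/mL dispensed) in pH 7.5 Tris buffer was preincubated 30 min with compound, then given a substrate mix of 0.016 mM NADPH and 2 mM alpha-KG for 80 min at room temperature; remaining NADPH was read by diaphorase/resazurin fluorescence.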
A549 viability: kills or reduces viability of A549 cells in Nrf2 counter-screen; A549 ARE-Fluc cells, CellTiter-Fluor viability, 18-24 h; Potency, µM (highest dose often 46 µM), for the others: at the top dose activity change, negative = cytotoxicity, hits mostly inhibitors; 390,000 compounds, 0.16% hits; note: % is set by controls: 0 for no effect and ±100 for the full control effect
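A549 ARE-Fluc cells in 5% FBS OPTI-MEM, 5000 cells/well, rested 2 h then exposed to compounds in concentration-response for 18-24 h at 37 °C. Viability by CellTiter-Fluor fluorescence (Ex 405/Em 525) after 30 min; luciferase luminescence (BugLite, 15 min, RT) read afterwards.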
TrxR1 substrate: substrates of rat thioredoxin reductase 1 | purified TrxR1 substrate turnover, NADPH consumption readout | AID 588456 | Potency, µM (doses to about 114 µM), without a hit: at the highest dose activity change, negative = substrate turnover | 390,000 compounds, 0.01% hits; note: % is set by controls: 0 for no effect and ±100 for the full control effect; nearly all actives have a fitted effect of over 50% in size
Target sequence (O89049 whole entry, looked up): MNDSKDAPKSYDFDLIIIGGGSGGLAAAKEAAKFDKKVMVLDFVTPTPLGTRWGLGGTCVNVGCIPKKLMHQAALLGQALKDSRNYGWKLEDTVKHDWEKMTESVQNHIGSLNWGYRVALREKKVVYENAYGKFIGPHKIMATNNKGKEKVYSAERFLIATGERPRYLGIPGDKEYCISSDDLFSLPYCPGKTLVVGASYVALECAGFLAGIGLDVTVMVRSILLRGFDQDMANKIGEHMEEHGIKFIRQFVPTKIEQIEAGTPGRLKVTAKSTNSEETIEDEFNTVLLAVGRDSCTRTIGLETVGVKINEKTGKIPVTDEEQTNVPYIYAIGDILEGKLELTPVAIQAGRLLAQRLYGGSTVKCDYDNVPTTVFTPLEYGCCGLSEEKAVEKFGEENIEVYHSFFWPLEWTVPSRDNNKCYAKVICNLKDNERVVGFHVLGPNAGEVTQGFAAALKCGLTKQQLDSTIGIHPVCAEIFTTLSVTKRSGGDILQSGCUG
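Rat TrxR1, dispensed at 90 nM, was prereduced with 400 uM NADPH (final) for 5 min at ~22 deg C, then incubated with compound 15 min before 400 uM selenite. A first-read NADPH fluorescence drop versus no-compound background flagged substrates.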
rTrxR1 inhibitor: rat TrxR1 inhibition; O89049; recombinant rTrxR1, NADPH fluorescence consumption, selenite substrate; Potency, µM (doses to about 114 µM), inactives show top-dose activity change, negative = inhibition, most hits filed as inhibitors; 390,000 compounds, 1% hits; AID 588453; note: % is set by controls: 0 for no effect and ±100 for the full control effect; nearly all actives have a fitted effect of over 65% in size
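Rat TrxR1 (90 nM in the dispensed reagent) was pre-reduced with 400 uM NADPH for 5 min at room temperature, then incubated with compound for 15 min. After 400 uM selenite was added, NADPH fluorescence (Ex 340/Em 450 nm) was followed for 8 min.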
Nrf2 block: inhibitors of Nrf2 signaling; Potency, µM (top dose mostly 46 µM), for inactives: top-dose activity change, negative = inhibition, actives largely listed as inhibitors; 360,000 compounds, 2.1% hits; A549 ARE-Fluc reporter, luciferase luminescence, 18-24 h; note: % is set by controls: 0 for no effect and ±100 for the full control effect; nearly all actives have a fitted effect of over 60% in size
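Nrf2 function is reported as luminescence of an ARE-controlled luciferase in A549 cells. Compounds were tested at several concentrations, and a CellTiter-Fluor read on the same wells flagged cytotoxicity.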
Active calls of the source: *; ! = a repeat was not active; [ ] = another dose, or the depositor's remark. Shown are actives, neighbours in structure and some others; about 3.1% of the full set was active somewhere. Calls come from the whole dose curve; as a rule, active = well fitted curve in the direction sought with a large enough effect; inconclusive = small, poorly fitted or top-dose-only effect, or another doubt; inactive = no such curve, though single readings can be large; an effect the other way counts as inactive or inconclusive. Potency is the fitted concentration of half-maximal effect.

Results for O=S1(=O)N(Cc2ccccc2)CCCN1Cc1ccc(F)cc1Cl ?
IDH1 R132H inh: -8%; A549 viability: 3%; TrxR1 substrate: -7%; rTrxR1 inhibitor: 4%; Nrf2 block: inconclusive

Results for CCOC(=O)CC1c2ccccc2-n2nncc2CN1C (configuration not stated) ?
IDH1 R132H inh: 11%; A549 viability: 7%; TrxR1 substrate: -6%; rTrxR1 inhibitor: -2%; Nrf2 block: 0%

Results for Cc1cc(C)n(-c2ccc(NN=C(C#N)C#N)cc2)n1 ?
Mito fusion yeast: -15%; IDH1 R132H inh: inconclusive; A549 viability: -10%; TrxR1 substrate: -11%; rTrxR1 inhibitor: inconclusive; Nrf2 block: inconclusive

What do the screens show for `Cc1cc(/C=C/c2cccc3sc(C)[n+](CCCCI)c23)ccc1N(CCCl)CCCl`?
TrxR1 substrate: -9%; rTrxR1 inhibitor: 16µM*

What do the screens show for `COc1cc2c(cc1OC)[C@H]1C(=O)c3ccc4c(c3O[C@H]1CO2)C[C@@H](C(C)(C)O)O4`?
IDH1 R132H inh: -3%[38.3 µM]; A549 viability: 6%; TrxR1 substrate: -9%; rTrxR1 inhibitor: -22%; Nrf2 block: inconclusive

Results for Cn1cccc1C(=O)OCC(=O)NCc1cccs1 ?
IDH1 R132H inh: 8%; A549 viability: 12%; TrxR1 substrate: 7%[57.1 µM]; rTrxR1 inhibitor: 12%[57.1 µM]; Nrf2 block: inconclusive

What do the screens show for `CCCCn1c(=O)c(C(=O)Nc2nc3ccccc3[nH]2)c(O)c2ccccc21`?
Mito fusion yeast: 1%

What do the screens show for `NC(N)=Nc1ccc2[nH]c3c(c2c1)C[C@@]1(O)[C@H]2Cc4ccc(O)c5c4[C@@]1(CCN2CC1CC1)[C@H]3O5`?
Mito fusion yeast: -33%; IDH1 R132H inh: -9%; A549 viability: -8%; TrxR1 substrate: 20%[57.1 µM]; rTrxR1 inhibitor: 27µM*; Nrf2 block: 30%

How did COC(=O)C1=C(c2cccc(OCc3ccccc3)c2)C[C@@H]2CC[C@H]1N2C(=O)NCCOc1ccc(OC)cc1 do in these assays?
Mito fusion yeast: 18%; IDH1 R132H inh: -6%; A549 viability: -7%; TrxR1 substrate: 6%; rTrxR1 inhibitor: 37%; Nrf2 block: 15µM*

Results for CCN(CC)S(=O)(=O)c1ccc2c(c1)c(=O)c(C(=O)NCc1ccccc1OC)cn2C ?
IDH1 R132H inh: 7%; A549 viability: 14%; TrxR1 substrate: -4%; rTrxR1 inhibitor: 4%; Nrf2 block: inconclusive

What do the screens show for `CC(=O)c1cn(Cc2ccccc2F)c2ccccc12`?
Mito fusion yeast: 3%; IDH1 R132H inh: -3%; A549 viability: -8%; TrxR1 substrate: -1%; rTrxR1 inhibitor: 10%; Nrf2 block: 5.8µM*

How did CCc1cccc(NC(=O)c2ccc(NC(=O)N3CCSc4ncccc43)cc2)c1 do in these assays?
IDH1 R132H inh: 0%; A549 viability: -10%; TrxR1 substrate: 8%; rTrxR1 inhibitor: 23%; Nrf2 block: inconclusive

What do the screens show for `O=C(Nc1cccc(Cl)c1)N1C[C@H]2C[C@@H](C1)c1cccc(=O)n1C2`?
Mito fusion yeast: -1%; IDH1 R132H inh: 3%; A549 viability: 10%; TrxR1 substrate: 4%; rTrxR1 inhibitor: 0%; Nrf2 block: 5%

Results for CC(O)C1C=CC=CC(=O)OC2CC3OC4C5OC5(C)CCC4(COC(=O)C4OC4(C)C(O)CO1)C2(C)C31CO1 (configuration not stated) ?
IDH1 R132H inh: -1%; TrxR1 substrate: 0%[11.4 µM]; rTrxR1 inhibitor: -6%[11.4 µM]; Nrf2 block: 0.23µM*

What do the screens show for `COc1ccccc1-n1c(O)c(/C=N/NC(=S)Nc2ccccc2)c(=O)[nH]c1=S`?
Mito fusion yeast: -2%; IDH1 R132H inh: 1%; A549 viability: 11%; TrxR1 substrate: 2%; rTrxR1 inhibitor: 10µM*; Nrf2 block: -13%

Results for O=C(O)CCn1cc(C=C2C(=O)NC(=S)NC2=O)c(-c2cc3ccccc3oc2=O)n1 ?
Mito fusion yeast: 4%; IDH1 R132H inh: -2%; A549 viability: 2%; TrxR1 substrate: 3%; rTrxR1 inhibitor: 7.1µM*; Nrf2 block: -13%

What do the screens show for `CCC1=Nc2cc(C(=O)N3CCC4(CC3)OCCO4)ccc2Sc2ccc(Br)cc21`?
Mito fusion yeast: 18µM*; IDH1 R132H inh: 7%; A549 viability: -15%; TrxR1 substrate: 0%; rTrxR1 inhibitor: 17%; Nrf2 block: -4%

Results for CC(C)c1ccc(Cc2cnc(NC(=O)c3ccc4c(c3)CC(c3ccccc3)OC4=O)s2)cc1 (configuration not stated) ?
IDH1 R132H inh: -28%; A549 viability: -7%; TrxR1 substrate: 1%; rTrxR1 inhibitor: 23%; Nrf2 block: inconclusive

How did CC(=O)OCC1=C(C(=O)O)N2C(=O)[C@@H](NC(=O)CCC[C@@H](N)C(=O)O)[C@H]2SC1 do in these assays?
Mito fusion yeast: 4%; TrxR1 substrate: -3%[57.1 µM]; rTrxR1 inhibitor: -13%[57.1 µM]

What do the screens show for `CCn1nc(C)c(CN2CCCC(C(=O)c3cccc(OC(C)C)c3)C2)c1C` (configuration not stated)?
Mito fusion yeast: -1%; IDH1 R132H inh: 3%; A549 viability: 0%; TrxR1 substrate: 6%; rTrxR1 inhibitor: 31%; Nrf2 block: 10µM*

Results for O=S(=O)(c1ccccc1C(F)(F)F)N1CCN(c2ncnc3sccc23)CC1 ?
IDH1 R132H inh: 0%; A549 viability: -4%; TrxR1 substrate: 5%; rTrxR1 inhibitor: 14%; Nrf2 block: inconclusive

What do the screens show for `Cc1cccc(N2C(=O)NC(=O)/C(=C\c3cnc(-c4ccccc4)nc3)C2=O)c1`?
Mito fusion yeast: 2%; IDH1 R132H inh: -6%; A549 viability: 3%; TrxR1 substrate: -2%; rTrxR1 inhibitor: 10µM*; Nrf2 block: 21%

How did Cc1cc(=O)oc2c3c(cc(OCC(=O)N4CCC[C@H]4C(=O)O)c12)OC(C)(C)CC3 do in these assays?
Mito fusion yeast: 2%; IDH1 R132H inh: 11%; A549 viability: 4%; TrxR1 substrate: 743%; rTrxR1 inhibitor: inconclusive; Nrf2 block: 13%

What do the screens show for `CC(C)[C@]1(O)[C@@H](OC(=O)c2ccc[nH]2)[C@@]2(O)[C@@]3(C)C[C@]4(O)O[C@@]5([C@H](O)[C@@H](C)CC[C@]35O)[C@@]2(O)C41C`?
A549 viability: -1%; TrxR1 substrate: -2%; rTrxR1 inhibitor: 16%; Nrf2 block: 15%

How did C[C@]12CCC3C(CC[C@H]4[C@@H](O)[C@H](O)CC[C@]34C)C1CCC2=O (some centres not stated) do in these assays?
IDH1 R132H inh: -1%; A549 viability: 1%; TrxR1 substrate: 4%; rTrxR1 inhibitor: 6%; Nrf2 block: 1%

How did CCc1ccc(CNC(=O)c2ccc3c(c2)N=C(C)c2cc(C)ccc2S3)cc1 do in these assays?
IDH1 R132H inh: 2%; A549 viability: -4%; TrxR1 substrate: -5%; rTrxR1 inhibitor: 12%; Nrf2 block: inconclusive
